# Data taken from PubChem BioAssay (NCI).
# This is part of a sample that, as a whole, favours compounds with a hit. Of some 83,000 tested, about 20% had one in any assay.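 Testing used 96-well plates and a 48-hour single-concentration exposure. Example: -40 means 40% of the starting cells died.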 A number with no mark means an inactive call. The source made the active and inactive calls. Rule for the calls: active = growth percent below 10; inactive = the rest.
# Columns and labels:
# Assay in all cases: NCI-60 one-dose screen, 48 h (100 = growth as untreated, 0 = no growth, -100 = all killed)
# HT29 colon = settings: 10 µM unless noted
# SNB-75 CNS = settings: 10 µM unless noted
# SNB-19 CNS = settings: 10 µM unless noted
# U251 CNS = settings: 10 µM unless noted
# PC-3 prostate = settings: 10 µM unless noted
# SK-MEL-5 melanoma = settings: 10 µM unless noted
# UACC-62 melanoma = settings: 10 µM unless noted
# LOX IMVI melanoma = settings: 10 µM unless noted
# SK-MEL-28 melanoma = settings: 10 µM
# SK-MEL-2 melanoma = settings: 10 µM unless noted
# SN12C renal = settings: 10 µM unless noted
# UO-31 renal = settings: 10 µM unless noted
# TK-10 renal = settings: 10 µM unless noted
# ACHN renal = settings: 10 µM unless noted
# CAKI-1 renal = settings: 10 µM unless noted
# A498 renal = settings: 10 µM unless noted
# CCRF-CEM leukemia = settings: 10 µM unless noted
# MOLT-4 leukemia = settings: 10 µM unless noted
# SR leukemia = settings: 10 µM unless noted
Structure (SMILES),growth (HT29 colon),growth (SNB-75 CNS),growth (SNB-19 CNS),growth (U251 CNS),growth (PC-3 prostate),growth (SK-MEL-5 melanoma),growth (UACC-62 melanoma),growth (LOX IMVI melanoma),growth (SK-MEL-28 melanoma),growth (SK-MEL-2 melanoma),growth (SN12C renal),growth (UO-31 renal),growth (TK-10 renal),growth (ACHN renal),growth (CAKI-1 renal),growth (A498 renal),growth (CCRF-CEM leukemia),growth (MOLT-4 leukemia),growth (SR leukemia)
CCOC(=O)C1=C(C)N=c2s/c(=C\c3cc(Cl)ccc3O)c(=O)n2C1c1ccc(OC)cc1 (centres undefined),72.9%,89%,99%,85.4%,85.2%,88.5%,94%,95.2%,106%,94.6%,93.8%,58.8%,94.1%,99.4%,96.5%,76.1%,85.3%,96.4%,86%
COC(=O)C1(C)COP(=O)(Nc2ccc(OC)cc2)OC1 (centres undefined),101%,92.1%,103%,104%,99.8%,105%,108%,96.3%,108%,96.4%,102%,82.7%,108%,104%,99.2%,101%,102%,99.2%,93.2%
O=C(Nc1ccc(-c2nc3ccc(NC(=O)c4ccc(Cl)cc4)cc3[nH]2)cc1)c1ccc(Cl)cc1,-58.1% (active),-31.6% (active),35.2%,2.01% (active),38.3%,9.75% (active),0.642% (active),-49.6% (active),7.47% (active),-33.9% (active),24.5%,-5.85% (active),-27.9% (active),9.32% (active),27.2%,58.7%,1.27% (active),3.96% (active),-24.9% (active)
COc1ccccc1C(=O)O/N=C(\N)Cc1cccc2ccccc12,77.7%,67%,87.7%,90.9%,78.6%,70.4%,83.3%,70.6%,114%,89.6%,67.3%,70.8%,120%,86.5%,77%,95.1%,80.1%,79%,82.1%
O=C(N/N=C/c1ccccc1Cl)C(=O)Nc1cccc(C(F)(F)F)c1,97.4%,116%,94.1%,96.9%,106%,96.6%,91.2%,94.9%,113%,113%,92.7%,90.8%,83.7%,76%,97.6%,89.3%,100%,92.1%,65.1%
O=C(NC1CCN(Cc2ccccc2)CC1)c1cc2nc(-c3ccc(Cl)s3)cc(C(F)(F)F)n2n1,-84.3% (active),35.6%,101%,-86.9% (active),72.2%,89.1%,97.3%,45.2%,-97.4% (active),-62.8% (active),91.3%,96.1%,84.9%,96.4%,102%,98.6%,-21.7% (active),-34.3% (active),-8.99% (active)
Oc1c(CN2CCN(c3ccccc3F)CC2)cc(Br)c2cccnc12,-63.1% (active),-92.2% (active),-16.6% (active),-83.5% (active),5.26% (active),-10.3% (active),-42.5% (active),-8.44% (active),-78% (active),-54.3% (active),8.15% (active),-69.6% (active),-84.1% (active),-30.4% (active),-17.3% (active),88.1%,1.46% (active),5.58% (active),-6.68% (active)
c1ccc(CNc2nc(Nc3ccccc3)nc3ccccc23)cc1,54.5%,-6.23% (active),47.3%,29.6%,19.5%,54.8%,27.1%,59.6%,-35.1% (active),21.8%,71.3%,80.7%,19.3%,33.7%,40.4%,37.4%,69.5%,80.3%,20%
CCCCNc1nc(NC(C)(C)C)nc(NC(C)(C)C)n1,15.2%,59.8%,63.7%,38%,58.6%,50.7%,55.3%,56.8%,61.4%,64.1%,56.1%,37.4%,55.9%,62.9%,51.3%,45.4%,42.4%,39.1%,33.6%
Cc1ccc(S(=O)c2ccc([N+](=O)[O-])c3nonc23)cc1 (centres undefined),93.8%,112%,117%,96.4%,92.6%,100%,108%,73.6%,105%,112%,126%,97.9%,72.3%,72.4%,90.5%,84.3%,1.61% (active),-3.44% (active),-8.16% (active)
C=C(C)CCC(C)N1CCC(N2CCC(C(=O)NCCc3ccccc3)CC2)CC1 (centres undefined),39.3%,105%,102%,77.4%,59.7%,10.9%,68.9%,63.1%,90%,99.3%,57.5%,78.2%,114%,72.1%,89.1%,72%,45.5%,42.9%,4.33% (active)
Cc1ccc(F)cc1NC(=O)c1cc(Cl)ccc1Nc1ccccc1,17.8%,53.6%,59.4%,42.5%,23.2%,70.9%,65.4%,49.4%,89.6%,54.9%,32.1%,23.7%,63%,42.3%,48.2%,89.1%,45.8%,29%,44.2%
COc1ccc(C2NCCc3c2[nH]c2ccccc32)cc1CN1CCN(c2ccc(F)cc2)CC1 (centres undefined),-3.33% (active),24.4%,77.9%,26%,44.8%,-40.7% (active),12.5%,2.51% (active),67.9%,64.1%,55.6%,2.15% (active),56.6%,64.7%,28.8%,89.8%,16.3%,23.6%,19.9%
COc1ccc(-c2cc(=O)c3c(OC)c4ccoc4c(/C=C/C=O)c3o2)cc1,79.1%,-1.37% (active),49%,16.4%,21.3%,32.1%,67.1%,-11.8% (active),89.1%,75.4%,13%,44.1%,68.7%,75.4%,95.1%,78.8%,0.782% (active),-8.67% (active),-8.77% (active)
N#C/C(=C1\SC(=O)CN1c1ccccc1)c1nc2ccccc2s1,108%,88.7%,94.3%,91.9%,92%,93.3%,91.1%,88.3%,106%,86.1%,91%,53.2%,135%,93.6%,89.9%,82.4%,84.4%,84.2%,76.4%
COc1ccc(-c2nsc3c2NC(=O)CC3c2ccsc2)cc1 (centres undefined),0.633% (active),10.4%,50%,20.4%,24.3%,22%,24.9%,33.4%,42.7%,45.5%,41.9%,45%,53.2%,41.9%,27.6%,0.156% (active),-7.06% (active),17.5%,19.2%
